Screens deposited in PubChem BioAssay by SRMLSC.
The list is not random: actives were taken first. Their share in the collection is about 6.8%.
Spn PMK inh – S. pneumoniae PMK inhibition; purified PMK, PK/LDH-coupled NADH absorbance 340 nm; inhibition, % at 10 µM; actives 0.49% (n = 65,000); AID 539;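 active = top-ranked compounds by inhibition in the single 10 µM screen, taking a fixed number of the strongest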
A340 absorber – absorbance at 340 nm; compound absorbance at 340 nm, fold over control; fold change at 10 µM; 65,000 tested, under 10 active;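 active = at 10 µM dose, initial 340 nm absorbance at least 2 fold that of control wells; inactive = change under 2 fold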;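 note: initial absorbance extrapolated from kinetic A340 decline of NADH oxidation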
Spn DPM-DC inh – blocks S. pneumoniae diphosphomevalonate decarboxylase. calls only at 10 µM. purified DPM-DC, PK/LDH coupled NADH fluorescence. actives 0.49% (n = 65,000);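 active = the 320 compounds with the highest percent inhibition in the single-dose primary screen, excluding strongly autofluorescent ones, cut at about 32% in these data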;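 note: kinetic rate of NADH fluorescence loss reporting ADP formed by the decarboxylase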
Autofluor 339 – intrinsic fluorescence of library compounds, ex339/em460 – biochemical, MLSMR library, data from DPM-DC assay, artefact control, profiling panel | compound autofluorescence, ex339/em460 nm, NADH buffer; stronger effect = higher value; 1 = no-compound wells, NADH background | actives 5.5% (n = 65,000) | fluorescence fold increase at 10 µM;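 active = at 10 µM, mean starting fluorescence two-fold or more over control wells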;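 note: signal is the first read of a kinetic run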
NADH enzymes – blocks coupling enzymes of NAD/NADH assays. AID 774. actives 0.02% (n = 65,000). IC50, µM (highest dose often 10 µM). coupled PK/LDH NADH assays, four targets;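 active = single-dose screening hits from any of four coupled enzyme assays that gave an IC50 when retested across doses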;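 note: the DPM-DC format reads NADH fluorescence rather than 340 nm absorbance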
MK inhibit – S. pneumoniae mevalonate kinase inhibition; AID 555; purified MK, PK/LDH-coupled NADH absorbance 340 nm; inhibition, % at 10 µM; actives 0.48% (n = 65,000);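 active = ranked among the strongest by inhibition in the single 10 µM screen, a fixed top-ranked set picked for dose follow-up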
Of the large screens only hits and unclear results are named; the others gave an inactive call.

CCOc1cc2c(C)cc(=O)oc2cc1Cl	none
CCOc1ccc(-c2nnc(-c3cccs3)o2)cc1OCC	Autofluor 339 3.7 (not shown: Spn DPM-DC inh)
Cc1cccc(C2Nc3ccccc3C(=O)N2CCc2ccccc2)n1 (centres undefined)	Autofluor 339 2.2 (not shown: Spn DPM-DC inh)
COc1ccc(C2C(C#N)=C(N)Oc3n[nH]c(C)c32)cc1Cn1nnc2ccccc21 (centres undefined)	none
Cc1occc1-c1nnc(SCC(=O)N2CCOCC2)n1CCc1ccccc1	none
O=C(Cn1ncc2c(=O)oc3ccccc3c21)NC1CC1	none
CCOc1ccccc1C(=O)N(C)Cc1cc2cc(OC)ccc2[nH]c1=O	Autofluor 339 2.69
Cc1nn(-c2ccccn2)c2nc(-c3cccs3)cc(C(=O)N3CCOCC3)c12	Autofluor 339 2.1 (not shown: Spn DPM-DC inh)
CN(C)c1oc(-c2cccs2)nc1C#N	Autofluor 339 2.4 (not shown: Spn DPM-DC inh)
COc1cc2cc(CN(C(=O)Nc3ccccc3)C3CCCC3)c(=O)[nH]c2cc1OC	Autofluor 339 3.2 (not shown: Spn DPM-DC inh)
COc1ccc(CCn2c(=N)c(C(=O)NCc3ccco3)cc3c(=O)n4ccccc4nc32)cc1OC	none
COc1cc2cc(C(c3nnnn3C3CCCC3)N3CCCCCC3)c(=O)[nH]c2cc1OC (centres undefined)	none
CC(C)Cc1nc(N2CCCCC2)c(C#N)c2c1CCC2	none
COCC(=O)Nc1c(C(=O)Nc2ccccc2OC)oc2ccccc12	none
c1csc(-c2cnc3n2CCCC3)c1	none
COC(=O)c1cc2c([nH]c3ccccc32)c(C)n1	Autofluor 339 4.8 (not shown: Spn DPM-DC inh)
CCOC(=O)N1CCC(NC(=O)CN2C(=O)CCSc3ccccc32)CC1	none
COc1ccccc1N1CCN(CCc2n[nH]c(=S)n2-c2ccccc2)CC1	MK inhibit 46.0
Cc1nnc(Sc2nc(Sc3nnc(C)s3)nc(N3CCN(C)CC3)n2)s1	none
Cc1ccc2nc3c(cc(C(=O)NCCCn4ccnc4)n3C)c(=O)n2c1	Autofluor 339 3.9 (not shown: Spn DPM-DC inh)
CCOc1cc2[nH]c(=O)n(CC3CCC(C(=O)NC4CCCCC4)CC3)c(=O)c2cc1OCC (centres undefined)	none
COC(=O)c1cc2c(s1)-c1ccccc1OC2	Autofluor 339 2.1 (not shown: Spn DPM-DC inh)
CC(CCCC(C)(C)O)NCCO (centres undefined)	none
CCN1C(=O)c2cccc3c(S(=O)(=O)Nc4ccccc4OC)ccc1c23	none
N=C1C=CC=C2C1=NC1(CCCCC1)N2O	none
Nc1ccc2oc(CCc3ccccc3)nc2c1	none
CCOc1ccccc1OCC(=O)Nc1ccc(N2CCCCC2)cc1	Spn DPM-DC inh active
CCC(C)(C)n1nnnc1CN(Cc1cc2cc(OC)c(OC)cc2[nH]c1=O)C1CCCC1	none
CCCCn1c(NC(C)=O)c(C#N)c2nc3ccccc3nc21	Autofluor 339 3.8 (not shown: Spn DPM-DC inh)
O=C(c1cnn2c(C(F)(F)F)cc(-c3ccc4c(c3)OCO4)nc12)N1CCCCC1	none
CC(=O)N1CSCC1C(=O)N1CCN(c2ccc(N3CCOCC3)nn2)CC1 (centres undefined)	Autofluor 339 2.1 (not shown: Spn DPM-DC inh)
Nc1ccc2[nH]ncc2c1	Autofluor 339 2.29 (not shown: Spn DPM-DC inh)
COc1ccc(-c2c(C)nn3c(N4CCN(Cc5ccccc5)CC4)cc(C)nc23)cc1OC	none
Cc1ccc2cc(C#N)c(NCCCNC(=O)C3CCCO3)nc2c1 (centres undefined)	Autofluor 339 2.93 (not shown: Spn DPM-DC inh)
C=CCOc1ccccc1C1C2=C(CC(C)(C)CC2=O)Nc2c1c(=O)n(C)c(=O)n2C (centres undefined)	Autofluor 339 3.6 (not shown: Spn DPM-DC inh)
CCOC(=O)C1CCCN(Cc2ccc3c(c2)OCO3)C1 (centres undefined)	none
COC(=O)c1[nH]c2ccc(C)cc2c1NC(=O)CN1CCN(c2ccc(F)cc2)CC1	Autofluor 339 2.23
CN(C)CCNC(=O)c1ccc(COCC(F)(F)F)cc1	none
Cc1cc(N2CCN(C)CC2)nc2ccc(NC(=O)CCC(=O)NCc3ccco3)cc12	Autofluor 339 3.5
CCCCn1c(CNC(C)=O)nc2ccccc21	none
COc1ccc(NC(=O)c2ccccc2NC(=O)C2CCCO2)cc1 (centres undefined)	none
CC(C)C1(C)C(=O)N=C2c3ccccc3C(=O)N21 (centres undefined)	none
O=C(c1cncc(Br)c1)N1CCN(c2ccc(N3CCOCC3)nn2)CC1	Autofluor 339 2.1 (not shown: Spn DPM-DC inh)
CCN(CC)c1ccc(C2C(C(=O)OC)=C(C)NC(C)=C2C(=O)OC)cc1	none
CC(C)CCNC(=O)c1cnn2c(C(F)(F)F)cc(-c3ccco3)nc12	Autofluor 339 3
COc1ccc(NC(=O)c2oc3ccccc3c2NC(=O)c2ccco2)c(OC)c1	Autofluor 339 5.1 (not shown: Spn DPM-DC inh)
O=C(NCC1COc2ccccc2O1)c1c[nH]c2ccc(S(=O)(=O)N3CCOCC3)cc2c1=O (centres undefined)	Autofluor 339 2.83
COc1ccccc1-n1c(SCC(=O)N2CCCC2)nc2cccnc21	none
COCc1cc(C)nc2sc(C(=O)OC(C)C)c(N)c12	Autofluor 339 2.1
C=CCn1c(-c2cccs2)nc2nc3ccccc3nc21	none (not shown: Spn DPM-DC inh)
CCOC(=O)C1=C(C)NC(=O)NC1c1cc(C)sc1C (centres undefined)	none
CN(C)c1ccc(C(c2nnnn2CCOC(=O)Nc2ccc(Cl)cc2)N2CCOCC2)cc1 (centres undefined)	none
O=C(Cn1cc(C(F)(F)F)ccc1=O)N1CCN(S(=O)(=O)c2ccc(Cl)cc2)CC1	none
Cc1nnc(SCC(=O)N2CC(=O)Nc3ccccc32)n1-c1ccccc1	Spn PMK inh 35
CCCCNC(=O)CSc1nc2ccc(N3CCOCC3)cc2c(=O)n1CCc1ccccc1	Autofluor 339 2.34
Cn1c(=O)c(C(=S)NC(=O)C2CC2)c(N)n(Cc2ccccc2)c1=O	none
CCC(C)n1c(-c2cccs2)nc2nc3ccccc3nc21 (centres undefined)	Autofluor 339 3.94 (not shown: Spn DPM-DC inh)
O=C(c1cccc2ccccc12)N1CCN(CC2CC=CCC2)CC1 (centres undefined)	none
CCOc1ccc2[nH]c(=O)c(CN(CCO)C(=O)c3ccc(Br)cc3)cc2c1	Spn PMK inh 42, Autofluor 339 2.6
CC1(C(=O)N(CC(=O)NC2CCCC2)C2CCCC2)CC(=O)N=C2C=CC=CN21 (centres undefined)	Autofluor 339 3.75 (not shown: Spn DPM-DC inh)
CCOC(=O)c1[nH]c2cc3c(cc2c1NC(=O)CN1CCc2ccccc2C1)OCO3	Autofluor 339 2.3 (not shown: Spn DPM-DC inh)
Cc1cc(NC(=O)CCCS(=O)(=O)c2nc(-c3cccs3)cc(C(F)(F)F)n2)no1	Autofluor 339 3.4 (not shown: Spn DPM-DC inh)
COc1cc(OC)c(C2CC(=O)N3CN(c4ccc(C)cc4)CSC3=C2C#N)cc1OC (centres undefined)	MK inhibit 41.0
CCOc1ccc(-c2nc(C#N)c(N3CCN(CC)CC3)o2)cc1	Autofluor 339 2.4 (not shown: Spn DPM-DC inh)
COc1ccc(Cl)cc1S(=O)(=O)N1CCN(C(=O)c2ccco2)CC1	none
CCN1CCc2c(sc(N)c2C#N)C1	none
COc1cccc(CN2CCN(C(=O)CC(C)C)CC2)c1	MK inhibit 61
CCCn1nc(NC(=O)c2ccncc2)c2cc3ccccc3nc21	none
COC(=O)c1ccc(CSc2ncnc3c2nnn3-c2ccc(F)cc2)o1	none
Nc1c(C(=O)NCCN2CCOCC2)c2nc3ccccc3nc2n1-c1ccc2c(c1)OCO2	Spn DPM-DC inh active
Cc1cc(=O)[nH]c(SCc2nc3ncccn3c2Br)n1	Autofluor 339 2.5 (not shown: Spn DPM-DC inh)
